Assay outcomes deposited in PubChem BioAssay by National Center for Advancing Translational Sciences (NCATS).
BAZ2B block = inhibitors of human BAZ2B bromodomain. Q9UIF8. AlphaScreen BAZ2B-H3K14Ac peptide displacement. Potency, µM (highest dose often 114 µM), without a hit: at the highest dose activity change, negative = inhibition, usual class: inhibitors. actives 4.4% (n = 360,000). AID 504333; further: on the % scale 0 is the no-effect control and ±100 the full control effect; nearly all actives have a fitted effect of over 60% in size
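BAZ2B 50 nM plus b-H3(5-23)K14Ac 50 nM, PBS pH 7.4/0.01% Tween-20, 30 min RT; compound added (max 110 uM), 30 min RT; streptavidin donor/Ni-chelate acceptor beads 10 ug/mL final, 20 min dark; AlphaScreen read.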
Sfp PPTase inh = Sfp phosphopantetheinyl transferase inhibition; actives 3.5% (n = 310,000); Q9F4F7; Biochemical Sfp PPTase activity, qHTS; Potency, µM, inactives show largest response in the series, negative = inhibition, usual class: inhibitors; AID 1490;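 further: the enzyme is Sfp with the accession as filed and its product quenches rhodamine fluorescence; 0% = enzyme reaction without inhibitor and -100% = no enzyme wells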
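With Hepes-Na pH 7.6 buffer containing 10 mM MgCl2, Sfp (15 nM) modified BHQ-2-YbbR (12.5 uM) using rhodamine-CoA (5 uM). Two reads 30 minutes apart at 525/598 nm yielded each well's rate.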
JMJD2A Tudor = blocks the human JMJD2A Tudor domain. Potency, µM (highest dose often 114 µM), for the others: top-dose activity change, negative = inhibition, usual class: inhibitors. AlphaScreen JMJD2A-Tudor / H3K4me3 peptide binding. O75164. actives 4.4% (n = 390,000). AID 504339; further: on the % scale 0 is the no-effect control and ±100 the full control effect; nearly all actives have a fitted effect of over 50% in size
L3MBTL1 block = L3MBTL1 (human) inhibition. Q9Y468. AlphaScreen L3MBTL1–H3K9me1 peptide binding. Potency, µM (series often up to 57.1 µM), without a hit: at the top dose activity, negative = inhibition, hits mostly inhibitors. actives 0.66% (n = 230,000); further: on the % scale 0 is the no-effect control and ±100 the full control effect; nearly all actives have a fitted effect of over 60% in size
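AlphaScreen proximity signal between nickel-chelate acceptor and streptavidin donor beads (final 10 ug/mL) reports binding of 50 nM L3MBTL1 to 75 nM biotin-H3 K9me1 peptide; complex incubated with compounds 30 min at room temperature; cefsulodin titration as control.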
HP1b chromo inh = HP1-beta chromodomain-methylated histone interaction inhibition. P83916. AlphaScreen HP1-beta / biotin-H3K9me3 peptide binding. Potency, µM (top dose mostly 114 µM), inactives show at the highest dose activity change, negative = inhibition, actives largely listed as inhibitors. actives 0.56% (n = 390,000). AID 540317; further: nearly all actives have a fitted effect of over 70% in size
Target sequence (P83916 whole entry, looked up): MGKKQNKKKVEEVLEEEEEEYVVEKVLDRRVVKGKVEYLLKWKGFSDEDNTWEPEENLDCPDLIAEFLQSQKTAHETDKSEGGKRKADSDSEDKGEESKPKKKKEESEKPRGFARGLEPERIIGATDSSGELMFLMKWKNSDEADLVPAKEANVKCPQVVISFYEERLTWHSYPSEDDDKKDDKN
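AlphaScreen: HP1-beta (50 nM) preformed 30 min with biotin-H3(1-18)K9me3 peptide (50 nM) in PBS pH 7.4, 0.01% Tween-20. Compound added for 30 min at RT, then streptavidin donor/nickel chelate acceptor beads (10 ug/mL) for 30 min.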
G9a inh = inhibitors of human histone lysine methyltransferase G9a; Potency, µM (titrated, usually from 102 µM), without a hit: at the top dose activity, negative = inhibition, hits mostly inhibitors; AID 504332; actives 8.8% (n = 350,000); G9a H3K9 monomethylation, AlphaScreen, 2 h; further: on the % scale 0 is the no-effect control and ±100 the full control effect; nearly all actives have a fitted effect of over 75% in size
Target sequence (Q96KQ7 913-1193 limits assumed): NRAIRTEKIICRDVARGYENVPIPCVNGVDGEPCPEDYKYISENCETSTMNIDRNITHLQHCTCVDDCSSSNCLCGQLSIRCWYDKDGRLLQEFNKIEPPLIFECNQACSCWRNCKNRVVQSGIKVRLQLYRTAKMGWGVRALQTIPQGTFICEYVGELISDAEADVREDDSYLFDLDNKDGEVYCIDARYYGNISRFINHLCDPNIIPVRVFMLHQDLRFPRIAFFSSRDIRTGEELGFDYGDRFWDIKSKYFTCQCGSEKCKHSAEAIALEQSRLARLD
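Compounds were preincubated with 20 nM G9a for 15 min, after which biotinylated H3K9 peptide (500 nM) and SAM (20 uM) started a 2 h room-temperature reaction. Monomethylated product was quantified by antibody-based AlphaScreen chemiluminescence.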
Starred values were filed as active, the others as inactive; ? = inconclusive; . = no result given; [ ] = another dose, or the depositor's remark. A selection: hits, their analogues and other compounds. The true share with any hit is near 12%. The call rests on the fitted dose curve; in most records, active means well fitted curve in the direction sought with a large enough effect; inconclusive means small, poorly fitted or top-dose-only effect, or another doubt; inactive means no such curve, though single readings can be large; an effect the other way counts as inactive or inconclusive. Potency means the concentration at half of the fitted maximal effect.

SMILES	BAZ2B block	Sfp PPTase inh	JMJD2A Tudor	L3MBTL1 block	HP1b chromo inh	G9a inh
COc1ccc(C(=O)NC(=S)N2CCOCC2)cc1OC	-30.3%	?	-15.6%	8.1%	8.7%	50.1µM*
O=C1/C(=C\c2cccnc2)Sc2ccccc21	-30.4%	5.0%	79.4µM*	-13.9%	-8.4%	19.9%[59 µM]
Oc1cccc(Nc2nc(O)c(/C=C3\C=Nc4ccccc43)s2)c1	?	-24.4%	-23.5%[11.4 µM]	-26.2%	11.3%	50.1µM*
COC(=O)CN1C(=O)CSc2ccc(S(=O)(=O)Nc3cccc(C)c3)cc21	-8.5%	.	-7.9%	.	48.8%	-41.9%[59 µM]
O=C(CCCc1ccccc1)NC1CC(=O)N(c2ccc(Cl)cc2)C1 (stereo unspecified)	-1.2%	.	-12.7%	.	59.0%	-13.8%[59 µM]
COC(=O)/C(=C\C(=O)c1ccc([N+](=O)[O-])cc1)Nc1ccc(OC)cc1	5.62µM*	-8.3%	17.8µM*	?	11.2µM*	.
CC(=O)Nc1cccc2ncccc12	-2.2%	21.5%	-18.5%	8.6%	14.2%	11.4%[59 µM]
CCOC(=O)C1CCCN(Cc2ccc(OCc3ccccc3)cc2)C1 (stereo unspecified)	38.3%	-9.1%	?	79.8%	?	.
COc1ccc(N2C(=O)CC(Sc3nc4ccccc4s3)C2=O)cc1 (stereo unspecified)	-20.9%	7.1%	-2.7%	15.0%	41.5%	25.1µM*
CCSC(=Nc1ccccc1)C1=C(O)COC1=O	?	11.2%	-34.1%	2.7%	37.9%	35.5µM*
S=c1[nH]nc(-c2ccco2)n1C1CCCCC1	-11.7%	-19.6%	3.16µM*	-2.7%	?	2µM*
S=c1[nH]nc(Nc2ccccc2Cl)s1	44.7µM*	-93.4%	6.31µM*	.	22.4µM*	1.41µM*
CCCN(CCC)C(=O)Cn1nnc2sc(-c3ccccc3)cc2c1=O	?	.	-29.2%	.	-3.8%	12.6µM*
CCN1C(=O)/C(=C2\SC(=S)N(CCCOC)C2=O)c2ccccc21	?	13.4%	?	2.5%	?	-2.4%[12.7 µM]
Cc1ccc(S(=O)(=O)c2nnn3c2nc(NCc2ccc4c(c2)OCO4)c2sccc23)cc1C	?	.	-16.8%	.	18.5%	?
C[C@H](NC(=O)c1ccccc1Cl)C(=O)NCc1cccs1	-19.0%	11.2%	-14.0%	.	41.6%	44.7µM*
COc1ccc(C2CC(c3ccc4ccccc4c3)=NN2C(=O)COC(=O)C2CCC(=O)N2)cc1 (stereo unspecified)	35.5µM*	-22.7%	?	-12.0%	-1.4%	?
O=C(O)CN(CCO)CCN(CC(=O)O)CC(=O)O	11.4%	14.0%	.	11.7%	.	17.3%
C#CCOCCOCCOCCNc1nc(N2CCN(C(=O)CCCCCCCCCCNC(=O)[C@H](CCCCN)n3cc(CCO)nn3)CC2)nc(N2CCN(C(=O)CCCCCCCCCCNC(=O)[C@H](CCCCN)n3cc(CCCC(=O)O)nn3)CC2)n1	-26.8%	.	-34.8%	12.5%	15.0%	-7.3%[2.33 µM]
COc1cc(CN2CCC(C)CC2)ccc1OCc1ccccc1	?	-25.9%	25.1µM*	-5.4%	?	?
O=C(Nc1ccc(NC(=O)c2ccccc2Br)cc1)c1ccccc1	8.1%	8.9%	-15.0%	3.8%	55.2%	.
Cc1ccc(C)c(N2CCN(C(=O)CS(=O)(=O)c3cccc4nsnc34)CC2)c1	?	.	-33.2%	.	3.5%[57 µM]	2.4%[59 µM]
COc1cc(/C=N/Nc2ccc([N+](=O)[O-])cc2S(=O)(=O)N2CCOCC2)cc(OC)c1OC	-0.2%	15.7%	8.4%	10.8%	50.8%	?
CCCCC(=O)Nc1ncc(S(=O)(=O)c2ccc([N+](=O)[O-])cc2)s1	-6.1%	-1.6%	-12.4%	.	39.5%	.
O=C(O)c1cccc(-c2ccc(/C=N/Nc3nn[nH]n3)o2)c1	56.2µM*	44.7µM*	56.2µM*	20µM*	14.7%	44.7µM*
SMILES	BAZ2B block	Sfp PPTase inh	JMJD2A Tudor	L3MBTL1 block	HP1b chromo inh	G9a inh
Cc1cc(N2CCC(C(=O)Nc3ccc(F)cc3F)CC2)n2nc(C)c(-c3ccc(Cl)cc3)c2n1	-2.1%	.	-1.3%	.	41.2%	-3.7%[59 µM]
Cc1ccnc(NCc2c(O)ccc3ccccc23)c1	?	-5.3%	-30.6%	-6.1%	13.7%	.
CC1CCc2c(sc(NC(=O)COC(=O)C3CCCO3)c2C#N)C1 (stereo unspecified)	-13.4%	-7.3%	-9.7%	.	34.0%	25.8%
O=C(CNCC1CCCO1)Nc1ccccc1-n1cccc1 (stereo unspecified)	50.1µM*	-24.8%	5.01µM*	3.5%	4.4%	8.91µM*
O=C(N/N=C1/CCS(=O)(=O)c2ccc(F)cc21)c1ccccn1	20µM*	-91.5%	12.6µM*	.	40.6%	10.6%
Cc1cc(=O)oc2cc(OCC(=O)N3c4ccccc4CC3C)ccc12 (stereo unspecified)	11.5%	-5.3%	-9.3%	-2.5%	16.5%	-5.6%[59 µM]
COc1cc(OC)c(NC(=O)c2cc(C(C)=O)n3ccccc23)cc1Cl	-3.0%	.	-21.4%	.	8.8%	-12.6%[59 µM]
CC(C)CCCC(C)CCCC(C)CCCCC(C)CCCC(C)CCCC(C)C (stereo unspecified)	.	22.9%	.	.	.	32.8%[59 µM]
COc1ccc(NS(=O)(=O)c2ccc(OC)c(OC)c2)cc1OC	-0.4%	-3.1%	-19.1%	-23.0%	18.3%	16.7%[59 µM]
